# Laboratory results from PubChem BioAssay (NCATS).
# Results filed as inconclusive are left out. A call without a number means that no potency is given here. Calls of active or inactive are those of the source. Unless noted, the call rests on the fitted dose curve; in most records, active means well fitted inhibition curve with a large enough effect; inconclusive means small, poorly fitted or top-dose-only effect; inactive means flat fitted curve, though single readings scatter.
# What was measured:
# [1] = qHTS drug screen for cell cycle checkpoint inhibitors in PARPi-resistant BRCA-mutant ovarian cancer cell lines. (AID 1963452; calls by dose curve); conditions: PEO1/OlaR viability, CellTiter-Glo luminescence, 96 h, stronger effect = lower value
# Procedure, shortened: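 PEO1, PEO4 and PEO1/OlaR ovarian cancer cells, 600 per well, exposed 96 h at 37C to a dilution series. Viability read by CellTiter-Glo luminescence, normalized to DMSO and empty wells; activity summarized as Z-AUC.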
# [2] = qHTS profiling for inhibitors of Plasmodium falciparum proliferation (AID 504749); further: nearly all actives have a fitted effect of over 60% in size; further: potency means the concentration at half of the fitted maximal effect; conditions: P. falciparum in erythrocytes, SYBR Green DNA, 72 h, at 28.7 µM (top of the series)
# Procedure, shortened: (§1)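 Readout was DNA-dye fluorescence from lysed cultures, ex 485/em 535 nm. Parasitized red cells had grown 72 h with compound; data scaled between 0.29 uM artemisinin and DMSO wells and corrected using vehicle-only plates.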
# [3] = tested on: 3D7; assay: as above; conditions: P. falciparum in erythrocytes, SYBR Green DNA, 72 h; series mostly up to 28.7 µM
# Procedure, shortened: as §1
# [4] = tested on: 7G8; assay: as above; conditions: P. falciparum in erythrocytes, SYBR Green DNA, 72 h; series mostly up to 28.7 µM
# Procedure, shortened: as §1
# [5] = tested on: AA1029; assay: as above; conditions: P. falciparum in erythrocytes, SYBR Green DNA, 72 h; series mostly up to 28.7 µM
# Procedure, shortened: as §1
# [6] = tested on: AS120; assay: as above; conditions: P. falciparum in erythrocytes, SYBR Green DNA, 72 h; series mostly up to 28.7 µM
# Procedure, shortened: as §1
# [7] = tested on: ATS189; assay: as above; conditions: P. falciparum in erythrocytes, SYBR Green DNA, 72 h; series mostly up to 28.7 µM
# Procedure, shortened: as §1
# [8] = tested on: ATS95; assay: as above; conditions: P. falciparum in erythrocytes, SYBR Green DNA, 72 h; series mostly up to 28.7 µM
# Procedure, shortened: as §1
# [9] = tested on: C2A; assay: as above; conditions: P. falciparum in erythrocytes, SYBR Green DNA, 72 h; series mostly up to 28.7 µM
# Procedure, shortened: as §1
# [10] = tested on: CP185; assay: as above; conditions: P. falciparum in erythrocytes, SYBR Green DNA, 72 h; series mostly up to 28.7 µM
# Procedure, shortened: as §1
# [11] = tested on: CP191; assay: as above; conditions: P. falciparum in erythrocytes, SYBR Green DNA, 72 h; series mostly up to 28.7 µM
# Procedure, shortened: as §1
# [12] = tested on: CP192; assay: as above; conditions: P. falciparum in erythrocytes, SYBR Green DNA, 72 h; series mostly up to 28.7 µM
# Procedure, shortened: as §1
# [13] = tested on: CP201; assay: as above; conditions: P. falciparum in erythrocytes, SYBR Green DNA, 72 h; series mostly up to 28.7 µM
# Procedure, shortened: as §1
# [14] = tested on: CP211; assay: as above; conditions: P. falciparum in erythrocytes, SYBR Green DNA, 72 h; series mostly up to 28.7 µM
# Procedure, shortened: as §1
# [15] = tested on: CP215; assay: as above; conditions: P. falciparum in erythrocytes, SYBR Green DNA, 72 h; series mostly up to 28.7 µM
# Procedure, shortened: as §1
# [16] = tested on: CP217; assay: as above; conditions: P. falciparum in erythrocytes, SYBR Green DNA, 72 h; series mostly up to 28.7 µM
# Procedure, shortened: as §1
# [17] = tested on: CP237; assay: as above; conditions: P. falciparum in erythrocytes, SYBR Green DNA, 72 h; series mostly up to 28.7 µM
# Procedure, shortened: as §1
# [18] = tested on: CP194; assay: as above; conditions: P. falciparum in erythrocytes, SYBR Green DNA, 72 h; series mostly up to 28.7 µM
# Procedure, shortened: as §1
# [19] = tested on: CP203; assay: as above; conditions: P. falciparum in erythrocytes, SYBR Green DNA, 72 h; series mostly up to 28.7 µM
# Procedure, shortened: as §1
# [20] = measured here: PEO1 parental Z-AUC
compound,measurement,setting,value
C=C(C)[C@H]1Cc2c(ccc3c2O[C@@H]2COc4cc(OC)c(OC)cc4[C@@H]2C3=O)O1,Z-AUC,[1],-1.61 (inactive)
same,Z-AUC,[1]; [20],-2.63
same,Z-AUC,[1]; measured here: PEO4 Z-AUC,-1.87
same,"activity, negative = inhibition",[2]; parasite line A,-0.828% (inactive)
same,"activity, negative = inhibition",[2]; parasite line B,-4.67% (inactive)
same,Potency,[3],inactive
same,Potency,[4],10 µM (active)
same,Potency,[5],inactive
same,Potency,[6],inactive
same,Potency,[7],inactive
same,Potency,[8],inactive
same,Potency,[9],inactive
same,Potency,[10],inactive
same,Potency,[11],inactive
same,Potency,[12],inactive
same,Potency,[13],inactive
same,Potency,[14],inactive
same,Potency,[15],inactive
same,Potency,[16],inactive
same,Potency,[17],inactive
COC[C@H]1OC(=O)c2coc3c2[C@@]1(C)C1=C(C3=O)C2CCC(=O)[C@@]2(C)C[C@H]1OC(C)=O (some centres undefined),Z-AUC,[1],0.865 (inactive)
same,Z-AUC,[1]; [20],0.666
same,Z-AUC,[1]; measured here: PEO4 Z-AUC,0.563
C#CCN(C)[C@H](C)Cc1ccccc1,Z-AUC,[1],0.853 (inactive)
same,Z-AUC,[1]; [20],0.381
same,Z-AUC,[1]; measured here: PEO4 Z-AUC,0.551
CCC(C(N)=O)N1CCCC1=O (centres undefined),"activity, negative = inhibition",[2]; parasite line A,2.96% (inactive)
same,"activity, negative = inhibition",[2]; parasite line B,6.9% (inactive)
same,Potency,[3],inactive
same,Potency,[4],inactive
same,Potency,[5],inactive
same,Potency,[6],inactive
same,Potency,[7],inactive
same,Potency,[8],inactive
same,Potency,[9],inactive
same,Potency,[10],inactive
same,Potency,[11],inactive
same,Potency,[12],inactive
same,Potency,[18],inactive
same,Potency,[13],inactive
same,Potency,[14],inactive
same,Potency,[15],inactive
same,Potency,[16],inactive
same,Potency,[17],inactive
CC(=O)Nc1cc([As](=O)(O)O)ccc1O,"activity, negative = inhibition",[2]; parasite line A,-21% (inactive)
same,"activity, negative = inhibition",[2]; parasite line B,-0.406% (inactive)
same,Potency,[3],inactive
same,Potency,[4],inactive
same,Potency,[5],inactive
same,Potency,[6],inactive
same,Potency,[7],inactive
same,Potency,[8],inactive
same,Potency,[9],inactive
same,Potency,[10],inactive
same,Potency,[11],inactive
same,Potency,[12],inactive
same,Potency,[18],inactive
same,Potency,[14],inactive
same,Potency,[15],inactive
same,Potency,[16],inactive
same,Potency,[17],inactive
CCN(CC)CCOC(=O)C(O)(c1ccccc1)c1ccccc1,"activity, negative = inhibition",[2]; parasite line A,9.85% (inactive)
same,"activity, negative = inhibition",[2]; parasite line B,-20.6% (inactive)
same,Potency,[3],inactive
same,Potency,[4],inactive
same,Potency,[5],inactive
same,Potency,[6],inactive
same,Potency,[7],inactive
same,Potency,[8],inactive
same,Potency,[9],inactive
same,Potency,[10],inactive
same,Potency,[11],inactive
same,Potency,[12],inactive
same,Potency,[18],inactive
same,Potency,[13],inactive
same,Potency,[14],inactive
same,Potency,[16],inactive
same,Potency,[17],inactive
CCOP(=S)(OCC)Oc1cc(C)nc(C(C)C)n1,"activity, negative = inhibition",[2]; parasite line A,5.69% (inactive)
same,"activity, negative = inhibition",[2]; parasite line B,9.55% (inactive)
same,Potency,[3],inactive
same,Potency,[4],inactive
same,Potency,[5],inactive
same,Potency,[6],inactive
same,Potency,[7],inactive
same,Potency,[8],inactive
same,Potency,[9],inactive
same,Potency,[10],inactive
same,Potency,[11],inactive
same,Potency,[12],inactive
same,Potency,[18],inactive
same,Potency,[13],inactive
same,Potency,[19],inactive
same,Potency,[14],inactive
same,Potency,[15],inactive
same,Potency,[16],inactive
same,Potency,[17],inactive
CC(=O)[C@H]1CC[C@H]2[C@@H]3CC[C@H]4C[C@](C)(O)CC[C@]4(C)[C@H]3CC[C@]12C,"activity, negative = inhibition",[2]; parasite line A,3.34% (inactive)
same,"activity, negative = inhibition",[2]; parasite line B,12.8% (inactive)
same,Potency,[3],inactive
same,Potency,[4],inactive
same,Potency,[5],inactive
same,Potency,[6],inactive
same,Potency,[7],inactive
same,Potency,[8],inactive
same,Potency,[9],inactive
same,Potency,[10],inactive
same,Potency,[11],inactive
same,Potency,[12],inactive
same,Potency,[18],inactive
same,Potency,[13],inactive
same,Potency,[14],inactive
same,Potency,[15],inactive
same,Potency,[16],inactive
same,Potency,[17],inactive
NCC(CC(=O)O)c1ccc(Cl)cc1 (centres undefined),"activity, negative = inhibition",[2]; parasite line A,6.71% (inactive)
same,"activity, negative = inhibition",[2]; parasite line B,18.2% (inactive)
same,Potency,[3],inactive
same,Potency,[4],inactive
same,Potency,[5],inactive
same,Potency,[6],inactive
same,Potency,[7],inactive
same,Potency,[8],inactive
same,Potency,[9],inactive
same,Potency,[10],inactive
same,Potency,[11],inactive
same,Potency,[12],inactive
same,Potency,[18],inactive
same,Potency,[13],inactive
same,Potency,[14],inactive
same,Potency,[15],inactive
same,Potency,[16],inactive
same,Potency,[17],inactive
O=C(NC(O)C(Cl)(Cl)Cl)NC(O)C(Cl)(Cl)Cl (centres undefined),"activity, negative = inhibition",[2]; parasite line A,-1.71% (inactive)
same,"activity, negative = inhibition",[2]; parasite line B,6.79% (inactive)
same,Potency,[3],inactive
same,Potency,[4],inactive
same,Potency,[5],inactive
same,Potency,[6],inactive
same,Potency,[7],inactive
same,Potency,[8],inactive
same,Potency,[9],inactive
same,Potency,[10],inactive
same,Potency,[11],inactive
same,Potency,[12],inactive
same,Potency,[18],inactive
same,Potency,[13],inactive
same,Potency,[19],inactive
same,Potency,[14],inactive
same,Potency,[15],inactive
same,Potency,[16],inactive
same,Potency,[17],inactive
CC(C)=CC1C(C(=O)OCc2cccc(Oc3ccccc3)c2)C1(C)C (centres undefined),"activity, negative = inhibition",[2]; parasite line A,-11.7% (inactive)
same,"activity, negative = inhibition",[2]; parasite line B,-17.5% (inactive)
same,Potency,[3],inactive
same,Potency,[4],12.6 µM (active)
same,Potency,[5],inactive
same,Potency,[6],inactive
same,Potency,[7],inactive
same,Potency,[8],inactive
same,Potency,[9],inactive
same,Potency,[10],inactive
same,Potency,[11],inactive
same,Potency,[12],inactive
same,Potency,[18],inactive
same,Potency,[13],inactive
same,Potency,[14],inactive
same,Potency,[15],inactive
same,Potency,[16],inactive
same,Potency,[17],inactive
CN(C)CCc1ccc(O)cc1,"activity, negative = inhibition",[2]; parasite line A,-8.4% (inactive)
same,"activity, negative = inhibition",[2]; parasite line B,2.47% (inactive)
same,Potency,[3],inactive
same,Potency,[4],inactive
same,Potency,[5],inactive
same,Potency,[6],inactive
same,Potency,[7],inactive
same,Potency,[8],inactive
same,Potency,[9],inactive
same,Potency,[10],inactive
same,Potency,[11],inactive
same,Potency,[12],inactive
same,Potency,[18],inactive
same,Potency,[13],inactive
same,Potency,[14],inactive
same,Potency,[15],inactive
same,Potency,[16],inactive
same,Potency,[17],inactive
O=C(O)c1ccc2[nH]cc(CCCCN3CC=C(c4ccccc4)CC3)c2c1,"activity, negative = inhibition",[2]; parasite line A,5.66% (inactive)
same,"activity, negative = inhibition",[2]; parasite line B,0.723% (inactive)
same,Potency,[3],inactive
same,Potency,[4],inactive
same,Potency,[5],inactive
same,Potency,[6],inactive
same,Potency,[7],inactive
same,Potency,[8],inactive
same,Potency,[9],inactive
same,Potency,[10],inactive
same,Potency,[11],inactive
same,Potency,[12],inactive
same,Potency,[18],inactive
same,Potency,[13],inactive
same,Potency,[19],inactive
same,Potency,[14],inactive
same,Potency,[15],inactive
same,Potency,[16],inactive
same,Potency,[17],inactive
CCC(COC(=O)c1cc(OC)c(OC)c(OC)c1)(c1ccccc1)N(C)C (centres undefined),"activity, negative = inhibition",[2]; parasite line A,-11.1% (inactive)
same,"activity, negative = inhibition",[2]; parasite line B,-13.8% (inactive)
same,Potency,[3],inactive
same,Potency,[4],inactive
same,Potency,[5],inactive
same,Potency,[6],inactive
same,Potency,[7],inactive
same,Potency,[8],inactive
same,Potency,[9],inactive
same,Potency,[10],inactive
same,Potency,[11],inactive
same,Potency,[12],inactive
same,Potency,[18],inactive
same,Potency,[13],inactive
same,Potency,[14],inactive
same,Potency,[15],inactive
same,Potency,[16],inactive
